Among the test systems are NCI-H23 lung; NCI-H226 lung; NCI-H322M lung; HOP-62 NSCLC; NCI-H460 lung; HOP-92 NSCLC; NCI-H522 lung; A549/ATCC NSCLC; 786-0 renal; COLO 205 colon; DU-145 prostate; K-562 leukemia; MALME-3M melanoma; MDA-MB-231 breast; RXF 393 renal; SF-268 CNS; SF-295 CNS; SF-539 CNS; UACC-257 melanoma; M14 melanoma.
Experiment in all cases: NCI-60 one-dose screen, 48 h (100 = growth as untreated, 0 = no growth, -100 = all killed)
Common to all, as to settings: 10 µM unless noted

Molecules are shown by their SMILES. This is part of a sample that, as a whole, favours compounds with a hit. Of some 83,000 tested, about 20% had one in any assay.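 In brief: 96-well plates, 48 h treatment, single concentration, percent growth endpoint.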 Unmarked numbers belong to inactive results. Activity calls are given as the source filed them. Rule for the calls: active = growth percent below 10; inactive = the rest.

Among the data in PubChem BioAssay (NCI) are growth values, retold here.

For `C=C(C)[C@@H]1CCC[C@]2(COS(=O)(=O)c3ccc(C)cc3)CC[C@]3(C)[C@@H](CC[C@@H]4[C@@]5(C)CCCNC(C)(C)[C@@H]5CC[C@]43C)[C@@H]12`, the growth was 25.7% in the assay with NCI-H23 lung; 82.1% in the assay on NCI-H226 lung; 39.7% in the assay with NCI-H322M lung; 69% with HOP-62 NSCLC; -49.1% (active) with NCI-H460 lung; 19% with HOP-92 NSCLC. The growth in the assay with NCI-H522 lung is -41% (active); in the assay on A549/ATCC NSCLC, -12% (active); in the assay on 786-0 renal, -77.5% (active); in the assay on COLO 205 colon, -86.1% (active); with DU-145 prostate it was 0.903% (active); in the assay with K-562 leukemia, -33.4% (active). Also, the growth was 4.1% (active) with MALME-3M melanoma; -10.3% (active) in the assay on MDA-MB-231 breast; -79.9% (active) with RXF 393 renal; 48.2% in the assay with SF-268 CNS; -11.5% (active) in the assay on SF-295 CNS; 71.9% in the assay with SF-539 CNS. In addition, the growth in the assay on UACC-257 melanoma was 58.5%; in the assay on M14 melanoma, -20.6% (active).
In the case of `CC(=O)n1nc(C(=O)OC(C)(C)c2ccccc2)c2ccccc21`, the growth was 94.2% with NCI-H23 lung; 85.7% with NCI-H226 lung; 87.9% in the assay with NCI-H322M lung; 97.3% in the assay with HOP-62 NSCLC; 100% with NCI-H460 lung; 94.1% with HOP-92 NSCLC. For the same compound, the growth in the assay with NCI-H522 lung was 85.5%; with A549/ATCC NSCLC, 91.8%; in the assay with 786-0 renal it was 96.8%; in the assay with COLO 205 colon, 107%; in the assay on DU-145 prostate, 111%; in the assay with K-562 leukemia it was 97%. Besides, the growth is 105% in the assay on MALME-3M melanoma; 85.4% with MDA-MB-231 breast; 92.2% in the assay with RXF 393 renal; 99.2% with SF-268 CNS; 93.1% in the assay on SF-295 CNS; 97.7% in the assay on SF-539 CNS. For the same compound, the growth in the assay on UACC-257 melanoma was 89.5%; in the assay with M14 melanoma, 96.4%.
Turning to `Cc1ccc2c(Cn3cc(CSc4nc5ccccc5o4)nn3)cc(=O)oc2c1`, the growth in the assay with NCI-H23 lung is 96.1%; with NCI-H226 lung, 110%; with NCI-H322M lung it was 104%; with HOP-62 NSCLC it was 105%; in the assay on NCI-H460 lung it was 110%; in the assay on HOP-92 NSCLC, 110%. Moreover, the growth was 97.6% with NCI-H522 lung; 105% in the assay with A549/ATCC NSCLC; 105% in the assay with 786-0 renal; 111% in the assay with COLO 205 colon; 111% in the assay with DU-145 prostate; 98.4% with K-562 leukemia. Moreover, the growth in the assay on MALME-3M melanoma is 104%; with MDA-MB-231 breast, 106%; with RXF 393 renal it was 98.6%; with SF-268 CNS, 103%; with SF-295 CNS, 110%; in the assay on SF-539 CNS it was 101%. For the same compound, the figures for the growth with UACC-257 melanoma and with M14 melanoma were 104% and 114%, respectively.
As to `O=S(=O)(Nc1cc(Cl)ccc1Cl)c1ccc(-c2cnc(C3CC3)o2)cc1`, the growth with NCI-H23 lung was 52.8%; in the assay with NCI-H226 lung it was 40.3%; in the assay with NCI-H322M lung, 59.4%; in the assay on HOP-62 NSCLC, 39.8%; in the assay on NCI-H460 lung, 24.8%; with HOP-92 NSCLC it was 40.4%. In addition, the growth in the assay with NCI-H522 lung was 0.738% (active); in the assay on A549/ATCC NSCLC, 45.2%; with 786-0 renal, 33%; with COLO 205 colon, 43.5%; in the assay on DU-145 prostate, 70.8%; in the assay with K-562 leukemia it was 12%. For the same compound, the growth with MALME-3M melanoma is 55.7%; in the assay on MDA-MB-231 breast it was 65.2%; with RXF 393 renal, 44.8%; in the assay on SF-268 CNS, 49.7%; in the assay on SF-295 CNS, 24.8%; in the assay on SF-539 CNS it was 25.1%. In addition, the growth is 50.6% in the assay on UACC-257 melanoma and 29.1% in the assay with M14 melanoma.
Consider `OB1OCc2cc(/C=C/c3cccc(C(F)(F)F)c3)ccc21`, for which the growth was 21.6% with NCI-H23 lung; -10.2% (active) with NCI-H226 lung; 20.7% with NCI-H322M lung; -17.7% (active) with HOP-62 NSCLC; -10.1% (active) in the assay with NCI-H460 lung; -27.9% (active) in the assay with HOP-92 NSCLC. Further, the growth is 3.78% (active) with NCI-H522 lung; 1.8% (active) in the assay on A549/ATCC NSCLC; -27.2% (active) with 786-0 renal; 25.6% in the assay on COLO 205 colon; -6.62% (active) in the assay with DU-145 prostate; 11.4% in the assay with K-562 leukemia. Moreover, the growth in the assay with MALME-3M melanoma was 9.86% (active); with MDA-MB-231 breast, -33.9% (active); with RXF 393 renal, -40.3% (active); in the assay with SF-268 CNS, 10.6%; in the assay on SF-295 CNS it was 7.3% (active); in the assay with SF-539 CNS, -58.9% (active). Also, the growth in the assay on UACC-257 melanoma was 37.1%; in the assay with M14 melanoma it was -7.54% (active).
For the compound `COC1=CC(c2ccc[nH]2)=N/C1=C\c1[nH]c(C)c(C)c1CCC(=O)OCc1ccccc1`, the growth with NCI-H23 lung is -9.49% (active); with NCI-H226 lung it was -2.19% (active); with NCI-H322M lung, 54.5%; in the assay with HOP-62 NSCLC, -3% (active); in the assay on NCI-H460 lung, 18.6%; with HOP-92 NSCLC it was -27.8% (active). Besides, the growth is -38.7% (active) in the assay on NCI-H522 lung; 10.1% in the assay with A549/ATCC NSCLC; -38.8% (active) with 786-0 renal; -64.8% (active) in the assay on COLO 205 colon; 18.4% in the assay on DU-145 prostate; -7.62% (active) with K-562 leukemia. For the same compound, the growth in the assay on MALME-3M melanoma was -64.8% (active); with MDA-MB-231 breast, -49.5% (active); in the assay with RXF 393 renal, -35.2% (active); with SF-268 CNS, 5.89% (active); in the assay with SF-295 CNS it was -60.1% (active); with SF-539 CNS, -52.3% (active). The growth was -49% (active) with UACC-257 melanoma and -60.8% (active) in the assay on M14 melanoma.
For the compound `NC(Cc1ccc(O)c([N+](=O)[O-])c1)C(=O)O` (stereo not given), the growth in the assay with NCI-H23 lung is 98.5%; in the assay on NCI-H226 lung, 101%; in the assay on NCI-H322M lung, 107%; in the assay on HOP-62 NSCLC, 105%; in the assay on NCI-H460 lung, 113%; with HOP-92 NSCLC, 67.4%. For the same compound, the growth was 94.7% in the assay on NCI-H522 lung; 100% with A549/ATCC NSCLC; 99.2% in the assay on 786-0 renal; 122% with COLO 205 colon; 106% in the assay on DU-145 prostate; 101% with K-562 leukemia. The growth is 109% in the assay with MALME-3M melanoma; 113% in the assay with MDA-MB-231 breast; 108% in the assay with RXF 393 renal; 99.8% in the assay on SF-268 CNS; 117% in the assay with SF-295 CNS; 100% in the assay on SF-539 CNS. Also, the growth in the assay with UACC-257 melanoma was 99.8%; with M14 melanoma, 101%.
As to `CN(C)c1ccc(-c2c(C#N)c(N)nn2C(=O)c2ccc(NC(=O)c3ccccn3)cc2)cc1`, the growth is 96.5% in the assay on NCI-H23 lung; 98.2% with NCI-H226 lung; 96.7% in the assay with NCI-H322M lung; 94.3% in the assay on HOP-62 NSCLC; 94.2% in the assay on NCI-H460 lung; 94.9% with HOP-92 NSCLC. Besides, the growth is 91.4% with NCI-H522 lung; 96.1% with A549/ATCC NSCLC; 96% with 786-0 renal; 104% in the assay with COLO 205 colon; 102% in the assay on DU-145 prostate; 66.9% in the assay on K-562 leukemia. Moreover, the growth with MALME-3M melanoma is 110%; with MDA-MB-231 breast it was 108%; in the assay on RXF 393 renal, 117%; in the assay with SF-268 CNS, 94.1%; in the assay with SF-295 CNS, 99%; in the assay with SF-539 CNS, 92%. The growth in the assay on UACC-257 melanoma is 112%; in the assay with M14 melanoma it was 84.1%.
